According to PubChem BioAssay AID504616 (Sanford-Burnham Center for Chemical Genomics, 2011):
The other results are listed elsewhere or left out.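 How the source made its calls: active means mean activity change at or below -40% when tested at 20 µM; inactive means the rest.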

Test: detection-step artefacts after finished caspase reaction – biochemical, fluorescence, Rh110, 20 µM, artefact control for Apaf-1 activator project, confirmation (AID 504616)
Conditions: quenched caspase reaction, Ex480/Em540, at 20 µM

Fluorescence interference (activity change), inactive:
Clc1cccc(-c2nc3nc4ccccc4nc3n2Cc2ccco2)c1 6.33%
Cc1cc(NC(=O)c2cccc(N3C(=O)CCC3=O)c2)no1 0.61%
C=CCNC(=O)c1ccc(C)c(Br)c1 10.4%
O=c1[nH]cnc2c1c(-c1ccccc1)cn2-c1ccc(F)cc1 13.3%
C=CC1=C(C(=O)O)N2C(=O)[C@@H](NC(=O)/C(=N\OCC(=O)O)c3csc(N)n3)[C@H]2SC1 11.7%
CN(C)S(=O)(=O)c1ccc(C(=O)NCCN=C2NS(=O)(=O)c3ccccc32)cc1 8.9%
CCOCCc1c(O)nc(SCC(=O)NCc2ccco2)[nH]c1=O -8.32%
CC(C)N1CCC(NC(=O)Nc2ccccc2)CC1 -6.69%
O=C(Nc1ccccc1F)c1ccccc1-c1ccccc1 6.9%
CC(=O)CCC(=O)c1ccc2ccccc2c1 15%
O=C(Nc1cccc(C(F)(F)F)c1)c1cnccn1 0.73%
COc1ccc2c(c1)CCNC2Cc1ccc(OC)c(O)c1 (stereo unspecified) -0.08%
COc1ccc(OCCCC(=O)NCCc2ccccc2)cc1 3.73%
Cc1nn(CC(=O)Nc2ccc(C#N)cc2)c(C)c1[N+](=O)[O-] -2.47%
Cc1ccc(S(=O)(=O)N2CCOCC2)cc1C(=O)NC(=S)N(Cc1ccccc1)C(C)C 3.5%
COC(=O)C(C)N(C#N)c1nc(C)nc(C)n1 (stereo unspecified) 3.06%
COC(CNC(=O)Cn1ncc2ccsc2c1=O)OC -3.81%
Cc1ccc(Nc2nc(CSc3nnc(-c4ccncc4)n3-c3ccccc3C)cs2)cc1 11.6%
COc1cc(C(=O)NCc2nnc(SCC(=O)Nc3nc4ccc(C)cc4s3)o2)cc(OC)c1OC -5.21%
CC(C)OCCCNC(=S)N1CCC(C(=O)c2ccc3c(c2)OCCO3)CC1 3.57%
O=C(CCc1ccccc1)NNC(=O)c1ccc(Br)cc1 -7.61%
